Reference: the supplement of paper PMC3545927
This is one part of the list. No count for the full screen is at hand.

Target: furin, P09958
Experiment: furin cleavage Z-score vs untreated control; higher = more cleavage, active = 3.5 or more, inactive = 1 or less, 8 variable residues between constant flanks
How it was run: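 Peptides 8 residues long, fused to a cDNA oligonucleotide, were fixed to magnetic beads by the N-terminus and exposed to purified furin. The 0.01 ml reactions contained 50 mM HEPES pH 7.5 with CaCl2 and NaCl at 1:10 enzyme:substrate and ran 7.5, 15 or 30 min. For the cleavage Z-score, log counts of sequenced released DNA were compared with furin-free reactions, lowess-adjusted and scaled by median absolute deviation.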

Chain of furin, P09958 (P09958 whole entry): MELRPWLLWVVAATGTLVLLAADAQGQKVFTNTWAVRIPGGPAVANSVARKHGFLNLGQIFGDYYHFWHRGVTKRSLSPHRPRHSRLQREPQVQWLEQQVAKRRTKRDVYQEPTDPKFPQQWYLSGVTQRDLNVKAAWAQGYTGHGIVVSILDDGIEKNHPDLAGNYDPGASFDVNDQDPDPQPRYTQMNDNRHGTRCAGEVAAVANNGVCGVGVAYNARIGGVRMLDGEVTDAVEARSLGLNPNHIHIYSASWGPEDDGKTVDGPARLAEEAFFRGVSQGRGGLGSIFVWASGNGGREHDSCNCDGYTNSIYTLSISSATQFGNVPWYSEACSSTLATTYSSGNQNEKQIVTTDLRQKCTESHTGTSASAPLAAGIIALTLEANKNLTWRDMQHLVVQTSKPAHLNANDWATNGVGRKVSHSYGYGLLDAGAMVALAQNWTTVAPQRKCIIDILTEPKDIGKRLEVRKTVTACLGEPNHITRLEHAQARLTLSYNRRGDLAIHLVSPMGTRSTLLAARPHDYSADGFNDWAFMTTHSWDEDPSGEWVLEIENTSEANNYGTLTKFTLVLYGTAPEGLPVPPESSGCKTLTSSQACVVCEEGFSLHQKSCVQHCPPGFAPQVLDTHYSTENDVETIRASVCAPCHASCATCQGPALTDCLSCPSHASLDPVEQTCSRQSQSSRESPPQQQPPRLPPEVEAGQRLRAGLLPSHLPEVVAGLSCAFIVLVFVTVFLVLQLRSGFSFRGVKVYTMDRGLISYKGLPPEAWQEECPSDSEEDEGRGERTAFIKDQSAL

Sequence | furin cleavage Z-score (7.5 min) | furin cleavage Z-score (15 min) | furin cleavage Z-score (30 min)
CARRKRTAVTAGNASASA [FS-2070] | 8.61 (active) | 9.73 (active) | 8.8 (active)
CARFDRFILTAGNASASA [FS-2331] | -0.835 (inactive) | 0.56 (inactive) | 1.87
CARNKRYALTAGNASASA [FS-2730] | 4.76 (active) | 6.64 (active) | 8.66 (active)
CARRKRYALTAGNASASA [FS-2231] | 5.6 (active) | 9.1 (active) | 7.92 (active)
CAMAFTAAVTAGNASASA [HC1056] | 0.143 (inactive) | -0.123 (inactive) | 0.0661 (inactive)
CAEVVTSTQVAGNASASA [HC2242] | 0.0534 (inactive) | -0.769 (inactive) | -0.513 (inactive)
CAMEECSQMLAGNASASA [HC1746] | 0.461 (inactive) | -0.78 (inactive) | 0.807 (inactive)
CAEVVTTTWVAGNASASA [HC156] | 0.967 (inactive) | 0.111 (inactive) | 0.291 (inactive)
CAIERRKKRSAGNASASA [FS-1341] | 11.5 (active) | 11.5 (active) | 10.3 (active)
CASCLTVPASAGNASASA [HC252] | -0.0568 (inactive) | -0.538 (inactive) | -1.9 (inactive)
CAQESQKKRSAGNASASA [FS-1474] | -0.591 (inactive) | -0.0857 (inactive) | 0.142 (inactive)
CASCLRHKRSAGNASASA [FS-716] | 4.23 (active) | 3.94 (active) | 4 (active)
CATEKRKKRSAGNASASA [FS-879] | 10.8 (active) | 10.5 (active) | 9.01 (active)
CAINFRDKRSAGNASASA [FS-667] | 10.5 (active) | 11.5 (active) | 8.52 (active)
CAMEECSKHLAGNASASA [HC1734] | 0.481 (inactive) | 1.71 | -0.626 (inactive)
CAVVCCLMSYAGNASASA [HC104] | -0.57 (inactive) | -0.101 (inactive) | -0.447 (inactive)
CAEPVVCCSMAGNASASA [HC2139] | 0.036 (inactive) | -1.42 (inactive) | 1.07
CAVLDSHYQDAGNASASA [HC1400] | -0.288 (inactive) | -1.98 (inactive) | 0.522 (inactive)
CATEHRVCRSAGNASASA [FS-508] | 3.96 (active) | 5.27 (active) | 4.89 (active)
CAIERVHKRSAGNASASA [FS-1342] | 6.81 (active) | 7.58 (active) | 7.96 (active)
CASDDRLCRSAGNASASA [FS-1484] | -0.386 (inactive) | 0.196 (inactive) | -1 (inactive)
CAEYVEIRQVAGNASASA [HC1205] | -0.199 (inactive) | -0.194 (inactive) | 1.29
CARTARAVSPAGNASASA [FS-2611] | 5.89 (active) | 8.14 (active) | 7.16 (active)

Sequence | furin cleavage Z-score (7.5 min) | furin cleavage Z-score (15 min) | furin cleavage Z-score (30 min)
CARTARSEEDAGNASASA [FS-3103] | -1.19 (inactive) | -0.787 (inactive) | 0.992 (inactive)
CARPEKSVNKAGNASASA [FS-1759] | -1.61 (inactive) | 0.261 (inactive) | -0.528 (inactive)
CARTARAWGKAGNASASA [FS-3102] | -0.427 (inactive) | 0.174 (inactive) | 1.29
CARAARGTSPAGNASASA [FS-2633] | -0.591 (inactive) | -1.01 (inactive) | 1.21
CARFARHVSPAGNASASA [FS-2138] | 10.5 (active) | 9.18 (active) | 9.56 (active)
CARTARSTNKAGNASASA [FS-2094] | 5.26 (active) | 7.87 (active) | 5.51 (active)
CAFTAAVTSPAGNASASA [HC1057] | -0.794 (inactive) | -0.905 (inactive) | -0.554 (inactive)
CALKAKLMPQAGNASASA [HC1158] | 1.55 | 0.58 (inactive) | -1.58 (inactive)
CAVVCGSMSYAGNASASA [HC82] | -0.0603 (inactive) | -1.58 (inactive) | 0.38 (inactive)
CALRDYIPRIAGNASASA [FS-1464] | -0.691 (inactive) | -1.05 (inactive) | -0.313 (inactive)
CALRYRHKRIAGNASASA [FS-1541] | 6.08 (active) | 8.2 (active) | 8.94 (active)
CARFHRACRLAGNASASA [FS-1257] | -0.645 (inactive) | -0.00567 (inactive) | -0.322 (inactive)
CALRYRHKRLAGNASASA [FS-1542] | 9.71 (active) | 11.6 (active) | 9.65 (active)
CALKRRDRRMAGNASASA [FS-1227] | 12 (active) | 13.4 (active) | 10.3 (active)
CAQGCRKDRGAGNASASA [FS-77] | -1.71 (inactive) | 0.374 (inactive) | -0.248 (inactive)
CAACLRKLGVAGNASASA [HC1614] | -0.73 (inactive) | -0.95 (inactive) | 1.04
CATKKRPRRMAGNASASA [FS-1171] | 7.17 (active) | 8.34 (active) | 8.69 (active)
CAYCLRKRRMAGNASASA [FS-1664] | 8.61 (active) | 9.15 (active) | 7.84 (active)
CASWERPRRPAGNASASA [FS-876] | -1.15 (inactive) | -0.626 (inactive) | 0.927 (inactive)
CAYPNRPDRPAGNASASA [FS-110] | -0.325 (inactive) | 0.955 (inactive) | 0.00762 (inactive)
CAYCLSTGCVAGNASASA [HC997] | -1.15 (inactive) | 0.0405 (inactive) | -1.03 (inactive)
CAWGRRKARMAGNASASA [FS-1437] | 8.17 (active) | 11.8 (active) | 9.74 (active)
